Data reported in PubChem BioAssay (NCATS).
Inconclusive results are not listed. A call without a number means that no potency is given here. The source made the active and inactive calls. Unless noted, calls follow the shape of the dose curve; as a rule, active = well fitted curve in the direction sought with a large enough effect; inconclusive = small, poorly fitted or top-dose-only effect, or another doubt; inactive = no such curve, though single readings can be large; an effect the other way counts as inactive or inconclusive.

What was measured:
[1] = molecular target: Bile acid receptor (Homo sapiens) (UniProt Q96RI1); assay: qHTS assay for small molecule antagonists of farnesoid X receptor signaling (AID 588526; calls by dose curve)
Sequence of Bile acid receptor (Homo sapiens) (Q96RI1 whole entry, looked up): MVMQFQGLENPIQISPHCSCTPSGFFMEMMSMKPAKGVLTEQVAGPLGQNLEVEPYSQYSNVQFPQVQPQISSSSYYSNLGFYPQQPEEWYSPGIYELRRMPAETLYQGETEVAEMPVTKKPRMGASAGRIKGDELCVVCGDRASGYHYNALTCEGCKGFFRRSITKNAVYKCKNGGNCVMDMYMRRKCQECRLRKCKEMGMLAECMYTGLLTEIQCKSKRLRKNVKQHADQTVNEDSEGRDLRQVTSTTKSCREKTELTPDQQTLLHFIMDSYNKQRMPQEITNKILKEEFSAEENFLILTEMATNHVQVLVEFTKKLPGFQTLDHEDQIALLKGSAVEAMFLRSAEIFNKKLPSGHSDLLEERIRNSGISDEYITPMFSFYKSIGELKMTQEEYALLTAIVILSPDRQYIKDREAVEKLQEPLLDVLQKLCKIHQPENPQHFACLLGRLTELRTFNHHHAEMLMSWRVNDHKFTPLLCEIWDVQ
How it was run: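 Antagonist mode: titrated compounds tested against chenodeoxycholic acid stimulation (normalized to 50 uM CDCA and DMSO) in GeneBLAzer HEK293T cells for 16 h. Beta-lactamase read by CCF4 fluorescence; IC50 from Hill fits.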

[2] = molecular target: Glucocorticoid receptor (Homo sapiens) (UniProt P04150); assay: qHTS assay for small molecule agonists of glucocorticoid receptor signaling (AID 588532; active = well fitted curve in the direction sought with a large enough effect in the signal ratio, with a control signal flat; the % refers to the signal ratio); conditions: HeLa MMTV-bla, beta-lactamase ratio, agonist, 18 h; stronger effect = higher value; percent of dexamethasone control, DMSO zero
How it was run: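 MMTV-bla HeLa beta-lactamase reporter cells in 1% charcoal/dextran FBS medium, compounds up to 92 uM for 18 h at 37 C, CCF4 readout; normalized to 0.1 uM dexamethasone (100%), EC50 and efficacy from Hill fits.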

[3] = qHTS assay for small molecule antagonists of peroxisome proliferator-activated receptor delta signaling (AID 588535; active = well fitted inhibition curve with a large enough effect in the signal ratio, with a control signal flat, not every such curve was filed as active; the % refers to the signal ratio;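 as to max response: cells co-treated with a PPAR-delta agonist as stimulator during compound exposure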); conditions: HEK293T PPARd-UAS-bla, beta-lactamase FRET ratio, 18 h; 460 nm channel
How it was run: (§1)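 Antagonist-mode beta-lactamase reporter (GeneBLAzer PPAR-delta-UAS-bla) in HEK293T cells, 2% charcoal/dextran FBS, 4000 cells/well. Compound titrations, 18 h at 37 C; CCF4 ratio read, IC50 and efficacy from Hill fits.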

[4] = molecular target: Peroxisome proliferator-activated receptor delta (Homo sapiens) (UniProt Q03181); assay: as above
Sequence of Peroxisome proliferator-activated receptor delta (Homo sapiens) (Q03181 whole entry, looked up): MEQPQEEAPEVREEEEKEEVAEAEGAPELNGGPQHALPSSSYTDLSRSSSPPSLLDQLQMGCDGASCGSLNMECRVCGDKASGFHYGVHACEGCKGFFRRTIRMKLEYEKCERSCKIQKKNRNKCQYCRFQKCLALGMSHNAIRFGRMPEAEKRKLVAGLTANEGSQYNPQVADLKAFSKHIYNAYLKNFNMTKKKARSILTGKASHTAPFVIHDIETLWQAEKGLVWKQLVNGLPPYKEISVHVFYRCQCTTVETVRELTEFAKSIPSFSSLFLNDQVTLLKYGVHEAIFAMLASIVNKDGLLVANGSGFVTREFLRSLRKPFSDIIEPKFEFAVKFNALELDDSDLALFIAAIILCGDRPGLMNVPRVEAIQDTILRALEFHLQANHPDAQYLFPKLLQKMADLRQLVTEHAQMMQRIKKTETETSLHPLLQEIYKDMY
How it was run: as §1

[5] = molecular target: Peroxisome proliferator-activated receptor gamma (Homo sapiens) (UniProt P37231); assay: qHTS assay for small molecule antagonists of peroxisome proliferator-activated receptor gamma signaling (AID 588537; active = well fitted inhibition curve with a large enough effect in the signal ratio, with a control signal flat, not every such curve was filed as active; the % refers to the signal ratio;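 also: reporter cells co-stimulated with 50 nM rosiglitazone agonist during compound treatment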)
Sequence of Peroxisome proliferator-activated receptor gamma (Homo sapiens) (P37231 whole entry, looked up): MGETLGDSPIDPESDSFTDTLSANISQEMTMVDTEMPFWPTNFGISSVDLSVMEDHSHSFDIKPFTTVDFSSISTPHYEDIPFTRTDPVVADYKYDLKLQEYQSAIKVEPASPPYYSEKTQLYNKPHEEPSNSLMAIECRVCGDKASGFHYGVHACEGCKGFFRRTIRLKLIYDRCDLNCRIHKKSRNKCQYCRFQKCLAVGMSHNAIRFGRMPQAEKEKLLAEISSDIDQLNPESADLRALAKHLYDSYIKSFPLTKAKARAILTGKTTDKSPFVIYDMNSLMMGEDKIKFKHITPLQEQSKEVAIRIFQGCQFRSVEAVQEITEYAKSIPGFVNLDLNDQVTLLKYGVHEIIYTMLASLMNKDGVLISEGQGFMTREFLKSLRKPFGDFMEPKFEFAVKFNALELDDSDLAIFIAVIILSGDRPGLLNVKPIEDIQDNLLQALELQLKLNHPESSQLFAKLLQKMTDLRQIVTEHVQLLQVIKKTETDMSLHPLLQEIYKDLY
How it was run: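 PPARγ-UAS-bla HEK293 cells (3000/well) in 1% charcoal/dextran-stripped FBS are treated with compound, then stimulated with 50 nM rosiglitazone for 16 h at 37 °C. Read-out is CCF4 β-lactamase fluorescence after 2 h at RT. IC50 comes from Hill fits normalised to rosiglitazone and DMSO.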

[6] = molecular target: Vitamin D3 receptor (Homo sapiens) (UniProt P11473); assay: qHTS assay for small molecule antagonists of vitamin D receptor signaling (AID 588541; calls by dose curve;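 also: receptor activated by calcitriol during compound treatment; series mostly up to about 77 µM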)
Sequence of Vitamin D3 receptor (Homo sapiens) (P11473 whole entry, looked up): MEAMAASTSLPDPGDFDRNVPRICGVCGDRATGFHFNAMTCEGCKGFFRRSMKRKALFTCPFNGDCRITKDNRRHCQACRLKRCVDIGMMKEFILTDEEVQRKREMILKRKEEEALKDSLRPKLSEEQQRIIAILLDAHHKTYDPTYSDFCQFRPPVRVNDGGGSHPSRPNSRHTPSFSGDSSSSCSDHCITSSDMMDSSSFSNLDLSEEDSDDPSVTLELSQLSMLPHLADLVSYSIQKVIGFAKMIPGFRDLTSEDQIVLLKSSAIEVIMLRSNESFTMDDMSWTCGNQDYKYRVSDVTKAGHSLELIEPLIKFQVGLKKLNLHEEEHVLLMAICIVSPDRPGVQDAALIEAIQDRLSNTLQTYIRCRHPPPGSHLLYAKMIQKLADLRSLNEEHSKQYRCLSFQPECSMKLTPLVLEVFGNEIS
How it was run: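 VDR-UAS-bla HEK293T cells in 2% charcoal-stripped FBS were stimulated with 1-alpha,25-dihydroxyvitamin D3 (3 nM final) plus compound for 16 h at 37 C. The beta-lactamase CCF4 readout was normalized to 50 nM agonist and DMSO, and Hill fits gave IC50.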

[7] = molecular target: Vitamin D3 receptor (Homo sapiens) (UniProt P11473); assay: qHTS assay for small molecule agonists of vitamin D receptor signaling (AID 588543; calls by dose curve)
How it was run: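 β-lactamase reporter, VDR-UAS-bla HEK293T, agonist mode. Cells plated 5 h at 37 °C, compound titration 16 h at 37 °C, CCF4 dye 2 h RT, ratio 460/530 nm. Hill fit → EC50, efficacy vs 50 nM 1α,25-(OH)2D3.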

[8] = qHTS assay for small molecule agonists of retinoid X receptor alpha signaling (AID 588544; calls by dose curve); conditions: HEK293T RXRa-UAS-bla, beta-lactamase reporter, 18 h; 530 nm emission
[9] = molecular target: Retinoic acid receptor RXR-alpha (Homo sapiens) (UniProt P19793); assay: as above
Sequence of Retinoic acid receptor RXR-alpha (Homo sapiens) (P19793 whole entry, looked up): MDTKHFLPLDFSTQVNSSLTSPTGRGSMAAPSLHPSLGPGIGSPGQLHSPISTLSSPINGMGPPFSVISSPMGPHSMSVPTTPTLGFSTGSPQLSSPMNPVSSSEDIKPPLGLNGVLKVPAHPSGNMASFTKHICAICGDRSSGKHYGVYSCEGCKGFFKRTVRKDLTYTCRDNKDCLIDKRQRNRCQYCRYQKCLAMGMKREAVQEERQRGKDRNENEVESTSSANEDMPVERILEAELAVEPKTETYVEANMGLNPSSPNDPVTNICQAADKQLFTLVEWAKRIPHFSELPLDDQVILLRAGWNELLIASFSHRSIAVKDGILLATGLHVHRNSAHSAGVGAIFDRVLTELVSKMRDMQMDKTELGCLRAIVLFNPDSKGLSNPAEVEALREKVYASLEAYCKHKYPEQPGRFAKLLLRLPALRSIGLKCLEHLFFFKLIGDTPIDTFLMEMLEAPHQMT

[10] = molecular target: Thyroid hormone receptor beta (Homo sapiens) (UniProt P10828); assay: qHTS assay for small molecule agonists of thyroid hormone receptor beta signaling (AID 588545; calls by dose curve)
Sequence of Thyroid hormone receptor beta (Homo sapiens) (P10828 whole entry, looked up): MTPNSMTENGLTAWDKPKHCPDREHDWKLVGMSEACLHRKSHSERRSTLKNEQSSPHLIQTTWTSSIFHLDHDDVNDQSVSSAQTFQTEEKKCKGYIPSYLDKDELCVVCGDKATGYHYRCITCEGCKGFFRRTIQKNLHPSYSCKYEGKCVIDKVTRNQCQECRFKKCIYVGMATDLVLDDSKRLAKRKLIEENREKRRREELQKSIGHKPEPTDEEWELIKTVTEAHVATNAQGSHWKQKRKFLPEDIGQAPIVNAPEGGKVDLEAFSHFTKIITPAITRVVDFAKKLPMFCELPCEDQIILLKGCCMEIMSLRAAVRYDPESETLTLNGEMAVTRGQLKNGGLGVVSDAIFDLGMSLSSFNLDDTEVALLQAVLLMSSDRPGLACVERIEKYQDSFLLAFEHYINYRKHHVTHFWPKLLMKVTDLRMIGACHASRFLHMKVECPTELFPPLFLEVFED
How it was run: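 HEK 293 TR-UAS-bla; agonist mode; 18 hrs, 37 C; CCF4, ex 405/em 460 and 530 nm; norm. T3 10 nM = 100%, DMSO = 0%; Hill fit → EC50, efficacy.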

[11] = molecular target: Thyroid hormone receptor beta (Homo sapiens) (UniProt P10828); assay: qHTS assay for small molecule antagonists of thyroid hormone receptor beta signaling (AID 588547; active = well fitted inhibition curve with a large enough effect in the signal ratio, with a control signal flat, not every such curve was filed as active; the % refers to the signal ratio;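 also: cells stimulated with 0.4 nM T3 agonist during compound exposure; series mostly up to about 77 µM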); conditions: TR-UAS-bla HEK293, beta-lactamase ratio, antagonist mode, 18 h
How it was run: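 TR-UAS-bla GripTite HEK293 cells in 2% charcoal/dextran FBS medium; compounds 0.59 nM to 92 uM with T3 at 0.4nM final, 18 h at 37 C. Beta-lactamase read by CCF4 fluorescence (460/530 nm); Hill fits gave IC50 and efficacy.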

[12] = molecular target: Luciferin 4-monooxygenase (Photinus pyralis) (UniProt P08659); assay: Biochemical firefly luciferase enzyme assay for NPC (AID 624030);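 also: purified P. pyralis luciferase at 10 nM with luciferin and ATP substrate; series mostly up to about 59 µM; nearly all actives have a fitted effect of over 70% in size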
How it was run: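 Purified P. pyralis luciferase at 10 nM in 50 mM Tris Acetate (final), luminescence read within 5 minutes of enzyme addition to compounds. Activity normalised to PTC124 versus DMSO; concentration-response curves classed by r2, magnitude and activity.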

[13] = qHTS assay for small molecule agonists of the antioxidant response element (ARE) signaling pathway (AID 651741; active = well fitted activation curve with a large enough effect in the signal ratio; the % refers to the signal ratio; also: potency is read from the fitted curve at half-maximal effect)
How it was run: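 CellSensor ARE-bla HepG2 cells (2,000/well) carrying ARE-driven beta-lactamase, exposed 16 h at 37 C. LiveBLAzer B/G FRET substrate added for 2 h at room temperature; fluorescence intensity read.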

[14] = qHTS assay for small molecule activators of the p53 signaling pathway (AID 651743; active = well fitted activation curve with a large enough effect in the signal ratio, not every such curve was filed as active; the % refers to the signal ratio; also: series mostly up to about 92 µM); conditions: HCT-116 p53RE-bla, beta-lactamase FRET ratio, 16 h; stronger effect = higher value
How it was run: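 p53RE-bla HCT-116 cells carrying a beta-lactamase reporter under p53 response elements were exposed to compounds for 16 hours at 37 C. Reporter activity read as fluorescence after 2 hours at room temperature with LiveBLAzer B/G FRET substrate.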

[15] = qHTS assay for environmental chemicals that activate the Aryl hydrocarbon Receptor (AhR) signaling pathway (AID 651777); conditions: 1A2-DRE human hepatoma cells, luciferase, 24 h; stronger effect = higher value; also: nearly all actives have a fitted effect of over 15% in size
How it was run: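 Luminescence (One-Glo, 30 min, room temperature) reports AhR-driven luciferase in stably transfected human hepatoma cells bearing DRE and CYP1A2 promoter. Cells (1,200/well) were treated with compound for 24 hr at 37 C in qHTS format.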

[16] = molecular target: Peroxisome proliferator-activated receptor alpha (Homo sapiens) (UniProt Q07869); assay: qHTS assay for small molecule agonists of the peroxisome proliferator-activated receptor alpha (PPARalpha) signaling pathway (AID 651778); conditions: PathHunter PPARalpha complementation, chemiluminescence, 6 h; stronger effect = higher value
Sequence of Peroxisome proliferator-activated receptor alpha (Homo sapiens) (Q07869 whole entry, looked up, the tested form may be a part): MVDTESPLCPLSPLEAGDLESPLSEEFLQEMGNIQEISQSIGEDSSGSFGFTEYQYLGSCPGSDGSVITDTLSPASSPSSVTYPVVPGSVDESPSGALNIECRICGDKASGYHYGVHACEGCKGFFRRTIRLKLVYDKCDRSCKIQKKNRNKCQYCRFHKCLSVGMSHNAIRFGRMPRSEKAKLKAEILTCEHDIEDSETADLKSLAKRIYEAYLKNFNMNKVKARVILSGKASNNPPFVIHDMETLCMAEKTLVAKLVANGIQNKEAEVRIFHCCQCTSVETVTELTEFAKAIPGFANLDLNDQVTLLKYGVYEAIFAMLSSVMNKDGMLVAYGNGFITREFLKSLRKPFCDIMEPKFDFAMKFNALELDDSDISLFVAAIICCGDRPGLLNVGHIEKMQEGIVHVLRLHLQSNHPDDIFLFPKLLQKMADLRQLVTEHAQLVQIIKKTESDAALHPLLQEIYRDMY
How it was run: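 Enzyme-fragment complementation assay in which ligand-bound PPARalpha translocates and forms an active enzyme that generates chemiluminescence. Cells were plated overnight, exposed to compound for 6 hr at 37 C, and then given detection reagent for 60 min at room temperature.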

[17] = qHTS assay for small molecule agonists of the antioxidant response element (ARE) signaling pathway measured by Nrf2-dependant transcriptional activity - cell viability counter screen (AID 720653; active = well fitted curve in the direction sought with a large enough effect in the repeat runs; an effect the other way counts as inactive or inconclusive); conditions: ARE-bla HepG2 viability, CellTiter-Glo ATP luminescence, 16 h; stronger effect = lower value
How it was run: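 ARE-bla HepG2 cells treated with compounds for 16 h at 37C; this counter screen measures viability as intracellular ATP by CellTiter-Glo luminescence after 30 min at room temperature.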

[18] = qHTS Assay for Identifying Gametocytocidal Compounds (AID 743244);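 also: actives lower the fluorescent signal which means gametocytes are killed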; conditions: P. falciparum 3D7 stage III-V gametocytes, alamarBlue, 72 h; max response: stronger effect = lower value
How it was run: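 Stage III–V gametocytes of P. falciparum 3D7 were seeded at 20,000 cells/well onto pre-dispensed compounds. After 72 h, 37 °C, 5% CO2, alamarBlue was added for another 24 h.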

[19] = qHTS assay for cell viability of HEK293 cells (AID 743288); conditions: ATP luminescence (CellTiter-Glo), 18 h, stronger effect = lower value; also: nearly all actives have a fitted effect of over 50% in size
How it was run: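 Environmental chemicals tested in qHTS format against parental HEK293 cells; 18 h treatment, 37 C; read-out ATP luminescence (CellTiter-Glo), 30 min RT development.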

[20] = qHTS assay for cell viability of the p53RE-bla HCT-116 cell line (AID 743292); also: nearly all actives have a fitted effect of over 55% in size
How it was run: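 ATP-based luminescent viability (CellTiter-Glo, 30 min RT) after 16 h compound treatment at 37 C of p53RE-bla HCT-116 cells, seeded at 4,000 cells/well and rested 5 h before dosing.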

[21] = molecular target: Cytochrome P450 2C9 (Homo sapiens) (UniProt P11712); assay: Cytochrome P450 family 2 subfamily C member 9 (CYP2C9) small molecule antagonists: luciferase biochemical (cell-free) qHTS assay (AID 1645842; active = well fitted curve in the direction sought with a large enough effect in the repeat runs; an effect the other way counts as inactive or inconclusive; also: series mostly up to about 57 µM; nearly all actives have a fitted effect of over 55% in size)
Sequence of Cytochrome P450 2C9 (Homo sapiens) (P11712 whole entry, looked up): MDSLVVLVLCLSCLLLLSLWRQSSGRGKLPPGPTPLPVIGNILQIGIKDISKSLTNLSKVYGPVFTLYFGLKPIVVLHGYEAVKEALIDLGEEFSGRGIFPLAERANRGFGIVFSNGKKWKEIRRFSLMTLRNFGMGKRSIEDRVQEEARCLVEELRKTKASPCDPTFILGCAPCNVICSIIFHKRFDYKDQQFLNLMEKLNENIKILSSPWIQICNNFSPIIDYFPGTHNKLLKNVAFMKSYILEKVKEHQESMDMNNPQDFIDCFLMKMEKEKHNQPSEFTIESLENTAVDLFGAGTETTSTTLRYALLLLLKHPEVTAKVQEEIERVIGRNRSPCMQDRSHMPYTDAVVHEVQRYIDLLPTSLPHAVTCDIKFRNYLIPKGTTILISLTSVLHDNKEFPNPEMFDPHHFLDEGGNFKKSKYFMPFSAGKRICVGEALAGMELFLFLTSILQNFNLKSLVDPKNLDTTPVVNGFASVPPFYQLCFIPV
How it was run: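 Luminescence, after 20 min with luciferin detection reagent, reflected CYP2C9 turnover during a 1 h NADPH-driven reaction at 37C. Enzyme-substrate mix contained 0.4% bovine serum albumin and was preincubated with compound 10 min at room temperature.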

[22] = molecular target: Nuclear receptor subfamily 1 group I member 2 (Rattus norvegicus) (UniProt Q9R1A7); assay: qHTS assay for small molecule activators of the rat pregnane X receptor (rPXR) signaling pathway (AID 651751; call rule not given here); conditions: rPXR reporter cells, luciferase (One-Glo), 24 h
Sequence of Nuclear receptor subfamily 1 group I member 2 (Rattus norvegicus) (Q9R1A7 whole entry, looked up): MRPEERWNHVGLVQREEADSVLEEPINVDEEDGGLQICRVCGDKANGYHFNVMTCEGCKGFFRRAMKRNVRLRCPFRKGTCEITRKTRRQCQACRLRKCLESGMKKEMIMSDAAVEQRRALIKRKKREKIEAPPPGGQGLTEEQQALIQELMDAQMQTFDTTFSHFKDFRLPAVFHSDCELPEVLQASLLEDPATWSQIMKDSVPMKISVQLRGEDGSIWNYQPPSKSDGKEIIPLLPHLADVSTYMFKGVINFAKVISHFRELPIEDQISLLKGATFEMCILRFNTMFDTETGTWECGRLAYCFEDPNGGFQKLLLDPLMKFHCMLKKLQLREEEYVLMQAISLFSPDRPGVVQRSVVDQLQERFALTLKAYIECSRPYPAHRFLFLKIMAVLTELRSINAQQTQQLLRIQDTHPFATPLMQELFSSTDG

[23] = molecular target: Glutathione peroxidase 1 (Homo sapiens) (UniProt P07203); assay: Primary qHTS Assay for Inhibitors of Recombinant Selenoprotein Glutathione Peroxidase 1 (GPX1) (AID 1845191); also: nearly all actives have a fitted effect of over 65% in size
Sequence of Glutathione peroxidase 1 (Homo sapiens) (P07203 whole entry, looked up): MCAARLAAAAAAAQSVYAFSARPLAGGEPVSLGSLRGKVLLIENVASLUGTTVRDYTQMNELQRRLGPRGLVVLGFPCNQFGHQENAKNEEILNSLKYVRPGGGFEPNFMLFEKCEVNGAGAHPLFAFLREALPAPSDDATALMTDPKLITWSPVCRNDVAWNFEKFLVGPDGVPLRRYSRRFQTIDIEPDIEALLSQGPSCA
How it was run: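 GR-coupled assay: compounds preincubated 30 min at room temperature with GPX1, then reaction started with CHP; final 10 nM GPX1, 1 mM GSH, 0.5 mM CHP, 0.5 mM NADPH, 100 nM GR, 0.01% BSA, pH 7.5 Tris buffer. NADPH fluorescence (340/450 nm) read at 0 and 15 min.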

[24] = molecular target: Phospholipid hydroperoxide glutathione peroxidase GPX4 (Homo sapiens) (UniProt P36969); assay: Primary qHTS Assay for Inhibitors of Recombinant Selenoprotein Glutathione Peroxidase 4 (GPX4) (AID 1845192); also: series mostly up to about 50 µM; nearly all actives have a fitted effect of over 65% in size
Sequence of Phospholipid hydroperoxide glutathione peroxidase GPX4 (Homo sapiens) (P36969 whole entry, looked up): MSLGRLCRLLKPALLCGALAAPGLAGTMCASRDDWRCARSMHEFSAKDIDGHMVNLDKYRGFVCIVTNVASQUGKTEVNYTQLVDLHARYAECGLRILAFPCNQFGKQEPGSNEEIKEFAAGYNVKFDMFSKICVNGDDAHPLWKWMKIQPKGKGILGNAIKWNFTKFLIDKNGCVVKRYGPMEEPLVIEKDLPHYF
How it was run: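 GR-coupled assay: recombinant GPX4 preincubated 30 min with compound at room temperature; final 200 nM GPX4, 1 mM GSH, 0.5 mM cumene hydroperoxide, 0.5 mM NADPH, 100 nM GR, 0.01% BSA, pH 7.5 Tris. NADPH fluorescence (340/450 nm) read at 0 and 15 min.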

[25] = molecular target: N-terminal Xaa-Pro-Lys N-methyltransferase 1 (Homo sapiens) (UniProt Q9BV86); assay: Confirmatory qHTS for Inhibitors of N-terminal methyltransferase 1 (NTMT1): MTaseGlo Assay (AID 1645874); also: nearly all actives have a fitted effect of over 65% in size; also: potency is read from the fitted curve at half-maximal effect
Sequence of N-terminal Xaa-Pro-Lys N-methyltransferase 1 (Homo sapiens) (Q9BV86 whole entry, looked up): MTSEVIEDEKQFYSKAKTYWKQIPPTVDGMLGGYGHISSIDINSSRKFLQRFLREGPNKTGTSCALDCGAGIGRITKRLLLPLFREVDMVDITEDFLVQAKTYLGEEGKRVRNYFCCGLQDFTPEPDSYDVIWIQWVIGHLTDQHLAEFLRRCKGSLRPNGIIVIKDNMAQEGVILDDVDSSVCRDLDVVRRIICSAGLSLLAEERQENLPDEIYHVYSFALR
How it was run: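 Compounds are incubated with 125 nM NTMT1 and 100 uM SAM for 15 min before the SPKRIA peptide (1 uM) starts a 30 min room-temperature methylation. SAH is measured by coupled luciferase luminescence and curves fitted to a Hill equation.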

Q: Which outcome [1] does the source give for `CCCOC(=O)c1cc(O)c(O)c(O)c1` here?
A: Its outcome is “inactive”.

Q: And the activation [2]?
A: Its activation is -7.56% (inactive).

Q: And the max response [3]?
A: The max response was 51.1%.

Q: What about the outcome [4] of the same compound?
A: Its outcome is “inactive”.

Q: What about the outcome [5] of the same compound?
A: The outcome was “inactive”.

Q: And the outcome [6]?
A: Its outcome is “inactive”.

Q: What about the outcome [7] of the same compound?
A: Its outcome is “inactive”.

Q: And the max response [8]?
A: Its max response is 14.7%.

Q: And the outcome [9]?
A: The outcome was “inactive”.

Q: And the outcome [10]?
A: Its outcome is “inactive”.

Q: What about the activity change % (negative = inhibition) [11] of the same compound?
A: The activity change % (negative = inhibition) was 5.53% (inactive).

Q: What about the Potency [12] of the same compound?
A: Its Potency is “inactive”.

Q: What about the Potency [13] of the same compound?
A: The Potency was 9.69 µM (active).

Q: And the activation [14]?
A: Its activation is -0.803% (inactive).

Q: What about the activation [15] of the same compound?
A: Its activation is 4.88% (inactive).

Q: What about the max response [16] of the same compound?
A: Its max response is 0.0423% (inactive).

Q: What about the max response [17] of the same compound?
A: The max response was -15.7% (inactive).

Q: What about the max response [18] of the same compound?
A: The max response was 14.7% (inactive).

Q: What about the max response [19] of the same compound?
A: Its max response is -23.3% (inactive).

Q: And the outcome [20]?
A: Its outcome is “inactive”.

Q: What about the Potency [21] of the same compound?
A: Its Potency is “inactive”.

Q: And the max response [22]?
A: The max response was -2.93% (inactive).

Q: With `CCN(CC)C(=O)[C@]1(c2ccccc2)C[C@H]1CN` as the compound, how does the Potency [21] read?
A: Its Potency is “inactive”.

Q: What about the Potency [23] of the same compound?
A: Its Potency is “inactive”.

Q: What about the Potency [24] of the same compound?
A: The Potency was “inactive”.

Q: With `COc1ccc(C(=O)Nc2onc3c2CCCC3)cc1` as the compound, how does the Potency [25] read?
A: The Potency was “inactive”.

Q: For `Clc1cccc(-c2nc3ccccn3c2Nc2ccc3c(c2)OCCO3)c1`, which Potency [25] is on record?
A: The Potency was 4.09 µM (active).

Q: For `COc1ccccc1C(=O)Nc1onc2c1CCCC2`, which Potency [25] is on record?
A: Its Potency is “inactive”.

Q: For `CCOc1ccccc1N1CC(c2nc3ccccc3n2CCCCOc2cc(C)ccc2C)CC1=O` (stereo not given), which Potency [25] is on record?
A: Its Potency is “inactive”.

Q: With `N#CNC(=O)c1ccc(-n2cccc2/C=C2\NC(=O)N(CC(=O)Nc3ccc(F)cc3)C2=O)cc1` as the compound, how does the Potency [25] read?
A: Its Potency is 7.58 µM (active).
